Screening data (PubChem)
This is a sample that favours compounds with a hit; in the whole collection about 4.5% have one here.
ALR inh: human ALR oxidase inhibition via reduced H2O2. 3.8% of 290,000 active. P55789. purified ALR, DTT oxidation, H2O2 HRP-luminol luminescence. inhibition, % (test concentration not listed). AID 485317;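 active = mean replicate inhibition above about 79%, with every replicate also reaching it, limit read from the data; inconclusive = only one of the two criteria met; inactive = mean below limit and not every replicate reaching it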
Efflux pump mplx: inhibitors of Candida antifungal efflux pumps expressed in yeast. S. cerevisiae Candida pump triplex, Nile Red efflux. inhibition, % at 10 µM. 0.44% of 330,000 active. AID 485275;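 active = plate passing quality check with inhibition over a set limit, or well fluorescence over plate mean plus 4 SD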;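 also: Nile Red retained in pooled yeast measured as flow cytometry median fluorescence; 0% = buffer negative control and 100% = Enniatin B positive control; higher means more Nile Red kept so more efflux inhibition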
GRK2 aptamer HTS: blocks RNA aptamer binding to human GRK2 | 0.59% of 330,000 active | AID 488847 | inhibition of aptamer binding, % at 10 µM | P25098 | bead flow cytometry, FAM-aptamer displacement from GRK2;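 active = inhibition of aptamer binding above 40%, roughly 3 SD of noise, on plates passing a quality check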;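 also: median bead fluorescence of bound FAM aptamer so fluorescent compounds give negative values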
HDAC3 inhib: human HDAC3 inhibition; O15379; recombinant HDAC3, fluorogenic peptide/trypsin coupled, fluorescence; inhibition, % at 8.3 µM; 0.15% of 320,000 active; AID 2718; in the data active = inhibition above about 26%, passing the limit was not always enough; inconclusive = no clear call, values can overlap the other calls
Target sequence (O15379 whole entry, looked up): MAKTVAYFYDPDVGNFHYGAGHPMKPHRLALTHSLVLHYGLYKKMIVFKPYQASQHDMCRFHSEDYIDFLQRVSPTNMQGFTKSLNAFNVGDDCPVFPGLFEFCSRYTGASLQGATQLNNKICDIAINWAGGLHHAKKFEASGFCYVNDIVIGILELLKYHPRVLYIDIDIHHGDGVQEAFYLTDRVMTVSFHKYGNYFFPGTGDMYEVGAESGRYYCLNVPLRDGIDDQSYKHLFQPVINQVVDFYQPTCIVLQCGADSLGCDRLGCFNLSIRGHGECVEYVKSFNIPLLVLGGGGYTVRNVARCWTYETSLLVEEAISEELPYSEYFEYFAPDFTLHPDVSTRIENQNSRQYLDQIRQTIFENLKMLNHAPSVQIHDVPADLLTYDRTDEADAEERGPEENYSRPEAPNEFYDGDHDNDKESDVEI
Rtt109 HAT inh: C. albicans Rtt109 histone acetyltransferase inhibition; 0.16% of 330,000 active; purified Rtt109/Vps75, ThioGlo CoA-SH fluorescence, 4 h; inhibition, % at 34.9 µM; Q5AAJ8; AID 540336;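 active = inhibition of at least 50% in every replicate; inconclusive = best replicate reaches 50% inhibition but some replicates fall short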
Rce1 inh: blocks yeast Ras-converting enzyme | Q03530 | 0.27% of 290,000 active | AID 2563 | calls only | yeast membranes, quenched prenylated peptide cleavage fluorescence;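 active = fall in fluorescence gain of 50% or more versus controls, with final raw signal at or below 3038400; inconclusive = same 50% fall but final raw signal above 3038400; inactive = fall in fluorescence gain under 50%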;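 also: plate controls were neutral control wells for no effect and wells lacking membranes for full effect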
Starred values were filed as active, the others as inactive; i = inactive; u = inconclusive; x = no result shown; + = active, no number; ! = not active in a repeat.

SMILES	ALR inh	Efflux pump mplx	GRK2 aptamer HTS	HDAC3 inhib	Rtt109 HAT inh	Rce1 inh
Nn1c(Cc2ccccc2)n[nH]c1=S	95*	0	0	1	-15	i
CCn1c(C)c(C(C)=O)c(NCc2ccccc2)nc1=S	98*	0	0	7	-10	i
Nc1ccc2nc(-c3cc(Cl)c(N)c(Cl)c3)[nH]c2c1	x	0	0	4	-7	i
O=C(NC(=S)NCCc1ccccc1)c1cccc(Cl)c1	-22	0	0	1	3	x
Cc1ccccc1C(=O)Nc1ccc(C(=O)N/N=C/c2ccc(O)cc2)cc1	95*	0	5	8	8	i
OCCN1CCN(CCCN2c3ccccc3Sc3ccc(Cl)cc32)CC1	99*	0	0	-2	6	i
COc1ccc(N2CSC3=C(C#N)C(c4cccc(OC)c4OC)CC(=O)N3C2)cc1 (stereo not drawn)	34	0	1	56*	-1	i
O=C(CSc1nc(N2CCCCC2)nc(N2CCCCC2)n1)N1CCN(c2ccccc2)CC1	x	x	x	x	-2	i
CCN(CC)c1ccc(S(=O)(=O)N2CCOCC2)cc1NC(=O)CSc1n[nH]c(N)n1	0	0	0	-6	-1	i
CCN(Cc1ccccc1)S(=O)(=O)c1ccc(S(=O)(=O)N2CCN(C)CC2)cc1	x	0	0	-6	15	i
Cc1[nH]oc(=O)c1N=Nc1c(Cl)cccc1Cl	92*	0	0	3	-2	i
Cc1cc(=O)n2nc(N3CCC(C(=O)NCc4ccccc4Cl)CC3)sc2n1	-2	0	0	2	20	i
Cc1ccc2nc3sc(C(=O)Nc4c(C)[nH]c(=O)[nH]c4=O)c(N)c3cc2c1	-1	-1	0	3	-5	i
S=C(NCC1CCCO1)N1CCN(Cc2ccccc2Cl)CC1 (stereo not drawn)	-6	0	2	3	-1	i
C=CCc1cc(/C=C2/NC(=O)N(CC(=O)OC)C2=O)cc(OC)c1O	98*	0	0	7	-21	i
COc1cc(/C=N/Nc2ccc(Cl)nn2)cc(OC)c1O	95*	0	0	2	1	i
COc1cc(NC(=O)CSCc2ccccc2)c(C(=O)O)cc1OC	76*	0	0	-6	-12	i
COc1ccc(/C=N/Nc2nc(Nc3ccccc3)nc(N3CCCCC3)n2)cc1OC	98*	0	0	22	-3	i
COc1ccc(C(=O)NCc2nnc(SCC(=O)Nc3cc(C)on3)o2)cc1OC	34	0	0	0	0	x
COc1ccc(C(CNC(=O)C(C)Oc2ccc(Br)cc2)N2CCCCC2)cc1 (stereo not drawn)	-3	0	0	-3	3	x
CCOC(=O)C1CCCN(C(=O)Cc2c(F)cccc2Cl)C1 (stereo not drawn)	-1	0	0	-1	3	i
COc1ccc(CC(=O)NCc2ccc3c(c2)OCO3)cc1	3	0	1	-2	4	i
O=C(CCCn1c(=O)[nH]c2ccc(Br)cc2c1=O)NCc1ccc(Cl)cc1	-2	0	3	-1	-27	+
COc1ccc(C2=CC(=O)CC(c3ccc(OC)cc3)C2)cc1 (stereo not drawn)	x	0	0	4	1	i
Cc1ccc(NC2CCCN(C(=O)c3cnc4ccccn4c3=O)C2)cc1C (stereo not drawn)	x	0	0	-1	2	i
SMILES	ALR inh	Efflux pump mplx	GRK2 aptamer HTS	HDAC3 inhib	Rtt109 HAT inh	Rce1 inh
Cc1ccc(S(=O)(=O)n2cnc3ccccc32)cc1	-8	0	2	1	-9	i
COc1cc(/C=N/Nc2ccc(F)cc2F)cc(OC)c1O	99*	0	1	0	5	i
Cn1ccnc1SCC(=O)c1cc2ccccc2o1	-2	0	2	9	-2	i
CC(=O)Nc1ccc(NC(=O)[C@@H](NC(=O)N2C[C@H]3C[C@@H](C2)c2cccc(=O)n2C3)C(C)C)cc1	-6	0	1	-4	3	x
COCC1CCCCN1C(=O)c1cccc(OC2CCN(C(=O)C3CC3)CC2)c1 (stereo not drawn)	-9	0	0	2	-22	x
O=C(CNC(=O)c1ccncc1)N/N=C/c1cccc([N+](=O)[O-])c1	-7	0	0	2	51*	i
Cc1nnc(NC(=O)c2ccc(Br)cc2)s1	x	0	1	5	3	i
O=c1[nH][nH]c2cc(=O)n(-c3cccc(C(F)(F)F)c3)nc12	25	0	0	5	15	i
Cc1cccc2sc(N(CCCN(C)C)C(=O)CCc3ccccc3)nc12	x	-3	0	x	58*	i
COc1ccc(/C=N/NC(=O)c2cccnc2)cc1CSc1ccccn1	99*	0	2	3	-9	i
CC[n+]1c(-c2ccc(C)cc2)csc1Nc1c(C)n(C)n(-c2ccccc2)c1=O	x	0	1	x	-1	i
COc1ccc(CSCC(=O)Nc2ccccc2)cc1[N+](=O)[O-]	99*	0	0	1	8	i
NC(=O)c1cccc(C(N)=O)n1	-2	0	2	1	-16	i
S=C(NC1CC1)N1CCN(c2ccc(Cl)cc2)CC1	98*	0	0	2	-3	i
COCc1ccc(C(=O)N2CCCC(Nc3ccc(C(C)C)cc3)C2)s1 (stereo not drawn)	93*	0	0	6	1	i
COc1cccc(-c2nc(CS(=O)(=O)CC(=O)NCCc3ccc(OC)cc3OC)c(C)o2)c1	59	0	0	-4	25	i
O=C(CSc1ncc(-c2ccccc2)[nH]1)Nc1ccccc1	99*	0	0	2	-2	i
C[C@H](CO)N1C[C@H](C)[C@@H](CN(C)Cc2ccncc2)Oc2ccc(NC(=O)Cn3cnnn3)cc2C1=O	-2	0	3	-1	16	x
COc1ccc(-c2c(C)nn(Cc3ccccc3)c2N)cc1	97*	0	1	-6	-7	i
COc1ccc(-c2nc(=S)[nH][nH]2)cc1OC	100*	0	0	6	0	i
CCc1ccc(/C(C)=N\Nc2ccc([N+](=O)[O-])cc2)cc1	1	0	0	-9	1	x
O=C(/C=C/c1ccc(O)c(O)c1)OC1C(O)CC(OC(=O)/C=C/c2ccc(O)c(O)c2)(C(=O)O)CC1O (stereo not drawn)	99*	0	1	8	-3	i
C#CCOCCOCCOCCNc1nc(N2CCN(C(=O)C([C@@H](C)O)n3cc([C@@H](N)CCCCN)nn3)CC2)nc(N2CCN(C(=O)C([C@@H](C)O)n3cc([C@@H](N)CCCCN)nn3)CC2)n1 (stereo partly drawn)	-5	0	0	-1	73*	x
CC(=O)Nc1ccc(S(=O)(=O)NC(C)C(=O)NCCc2ccc(F)cc2)cc1 (stereo not drawn)	98*	0	1	1	-9	i
S=C(Nc1nc2c(s1)CCCC2)NC1CC1	86*	0	16	-1	-6	i
